{"source": "PubChem BioAssay AID720580", "about": "(National Center for Advancing Translational Sciences (NCATS), 2013)", "note": "Where “and” joins values, the source holds several entries; their conditions need not be identical. Equal values may be shown once. Out of some 330,000 compounds screened, about 1,500 (0.45%) were called active. Not shown: some 6% with an inconclusive outcome. Calls come from the whole dose curve; tested in A549 cells. Many of the other results were omitted from the sample, so actives are more common in it than they were. A structure can be active in one record and inactive in another. % is set by controls: 0 for no effect and ±100 for the full control effect; potency is the fitted concentration of half-maximal effect.", "data": [{"experiment": "qHTS for Stage-Specific Inhibitors of Vaccinia Orthopoxvirus: Venus Reporter Primary qHTS; note: nearly all actives have a fitted effect of over 30% in size", "settings": "Vaccinia virus Venus reporter expression, fluorescence; series mostly up to 36.5 µM; activity change, negative = inhibition: at the top concentration", "values": [{"smiles": "COc1ccc(C(C)C)cc1-c1ccc2nncn2c1", "activity change, negative = inhibition": "-10.8% (inactive)"}, {"smiles": "CCOC(=O)C1=CC[C@@H](c2ccncc2)N(S(=O)(=O)c2ccc(C)cc2)C1", "activity change, negative = inhibition": "-22.6% (inactive)"}, {"smiles": "COC(=O)c1ccc2nc(-c3ccccc3)c(Cc3ccc(OC)cc3C)n2c1", "activity change, negative = inhibition": "1.02% (inactive)"}, {"smiles": "Cc1ccc(C)c(S(=O)(=O)n2nc(C)c(S(=O)(=O)N3CCC(C)CC3)c2C)c1", "activity change, negative = inhibition": "3.55% (inactive)"}, {"smiles": "Cc1ccc(-c2nc3c(Cl)cc(C(F)(F)F)cn3c2Cc2cccc(Cl)c2)cc1", "activity change, negative = inhibition": "6.36% (inactive)"}, {"smiles": "CCc1oc(-c2ccc(OC)cc2)c(C(=O)OCCCCCO)c1C(C)OCCO", "note": "(stereo unspecified)", "activity change, negative = inhibition": "3.76% (inactive)"}, {"smiles": "Cc1csc(NCC(=O)c2c[nH]c3ccccc23)n1", "activity change, negative = inhibition": "-23% (inactive)"}, {"smiles": "CC(=O)OC1C2(CC3N4C(=O)C5(CO)SSC4(CC31O)C(=O)N5C)OC(C)C(C)(C)C2=O", "note": "(stereo unspecified)", "Potency": "3.16 µM (active)"}, {"smiles": "O=C(NCc1ccccc1)C(c1ccc(F)cc1)N1CCN(C(=O)C2CCCO2)CC1", "note": "(stereo unspecified)", "activity change, negative = inhibition": "-11.6% (inactive)"}, {"smiles": "O=[N+]([O-])c1ccc(/C=C/c2ccc3cccnc3c2)cc1", "activity change, negative = inhibition": "-27.2% (inactive)"}, {"smiles": "Cc1cc(Br)cn2c(Cc3ccccc3C(F)(F)F)c(C3CCCCC3)nc12", "activity change, negative = inhibition": "-2.66% (inactive)"}, {"smiles": "CN(N=O)c1ccc(C=C2c3ccccc3-c3ccccc32)cc1", "activity change, negative = inhibition": "-10.5% (inactive)"}, {"smiles": "C/C(=N\\NC(=O)Cc1ccc(Br)cc1)c1cccnc1", "activity change, negative = inhibition": "-10.3% (inactive)"}, {"smiles": "COc1c(Cl)cc(Cl)cc1C(=O)Nc1cccc2cccnc12", "activity change, negative = inhibition": "0.266% (inactive)"}, {"smiles": "O=C(Nc1ccccc1)c1ccc2c(c1)OCCCO2", "activity change, negative = inhibition": "-17.9% (inactive)"}, {"smiles": "Cc1cc(C)n2c(NCc3ccccc3)c(CC(C)C)nc2n1", "activity change, negative = inhibition": "18.6% (inactive)"}, {"smiles": "CCCc1ccc(OCc2ccc(C(=O)N/N=C/c3cccc([N+](=O)[O-])c3)o2)c(OC)c1", "Potency": "7.08 µM (active)"}, {"smiles": "CC(=O)Nc1cccc(-c2csc(Nc3cccc(C)n3)n2)c1", "activity change, negative = inhibition": "-23.1% (inactive)"}, {"smiles": "COC1CC(OC2CC[C@@]3(C=O)C4CC[C@]5(C)C(C6=CC(=O)OC6)CC[C@@]5(O)C4CC[C@]3(O)C2)OC(C)C1O", "note": "(stereo partly specified)", "Potency": "0.282 µM (active)"}, {"smiles": "CC(C)Oc1c(Br)cc(Br)cc1/C=N/NC(N)=S", "Potency": "5.01 µM (active)"}, {"smiles": "CCCCCn1nnnc1C1c2ccccc2C(=O)N1Cc1ccco1", "note": "(stereo unspecified)", "activity change, negative = inhibition": "0.846% (inactive)"}, {"smiles": "Cc1cccc(NC(=O)NC(=S)NC(=O)c2ccccc2)c1", "Potency": "10 µM (active)"}, {"smiles": "CN1CCN(c2nc3c(c(=O)[nH]c(=O)n3C)n2Cc2cccc3ccccc23)CC1", "activity change, negative = inhibition": "-21.5% (inactive)"}, {"smiles": "N#Cc1c(Cl)c(Cl)c(Cl)c(C#N)c1Cl", "Potency": "inactive and 14.1 µM (active)"}, {"smiles": "CC(C)(C)c1ccc(C(=O)C[N+]2(C)CCCc3ccccc32)cc1", "note": "(stereo unspecified)", "activity change, negative = inhibition": "-21.8% (inactive)"}, {"smiles": "COc1cc(C=C(OC(C)=O)c2ccc3c(c2)OCO3)cc(OC)c1OC", "activity change, negative = inhibition": "-4.33% (inactive)"}]}]}
